# Where “and” joins values, the source holds several entries; their conditions need not be identical. Identical values can stand only once. Results filed as inconclusive are left out. Some structures have more than one record in an assay (separate samples or runs), and their calls can disagree. Calls of active or inactive are those of the source. Unless noted, the call rests on the fitted dose curve; in most records, active means well fitted curve in either direction with a large enough effect (not every such curve was filed as active); inconclusive means small, poorly fitted or top-dose-only effect, or another doubt; inactive means flat fitted curve, though single readings scatter.
# Legend:
# [1] = AP1 Signaling Pathway (AID 357); settings: ME-180 (cervical carcinoma) AP-1-bla reporter, EGF-induced, beta-lactamase ratio, 5 h;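 further: ME-180 reporter cells stimulated with EGF at its EC50 level; on the % scale 0 is the no-effect control and ±100 the full control effect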
# Outline: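 Modulation of EGF-driven AP-1 transcription was assessed with a beta-lactamase reporter in ME-180 cells. Compound and EC50 EGF were co-incubated 5 hours at 37 °C before 2.5-hour CCF4 loading at room temperature and dual-emission reading.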
# [2] = molecular target: Cytochrome P450 1A2 (Homo sapiens) (UniProt P05177); assay: p450-cyp1a2 (AID 410; calls by dose curve; further: potency means the concentration at half of the fitted maximal effect;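 on activity change, negative = inhibition: -100% = full effect of reference inhibitor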)
# Chain of Cytochrome P450 1A2 (Homo sapiens) (P05177 whole entry, looked up): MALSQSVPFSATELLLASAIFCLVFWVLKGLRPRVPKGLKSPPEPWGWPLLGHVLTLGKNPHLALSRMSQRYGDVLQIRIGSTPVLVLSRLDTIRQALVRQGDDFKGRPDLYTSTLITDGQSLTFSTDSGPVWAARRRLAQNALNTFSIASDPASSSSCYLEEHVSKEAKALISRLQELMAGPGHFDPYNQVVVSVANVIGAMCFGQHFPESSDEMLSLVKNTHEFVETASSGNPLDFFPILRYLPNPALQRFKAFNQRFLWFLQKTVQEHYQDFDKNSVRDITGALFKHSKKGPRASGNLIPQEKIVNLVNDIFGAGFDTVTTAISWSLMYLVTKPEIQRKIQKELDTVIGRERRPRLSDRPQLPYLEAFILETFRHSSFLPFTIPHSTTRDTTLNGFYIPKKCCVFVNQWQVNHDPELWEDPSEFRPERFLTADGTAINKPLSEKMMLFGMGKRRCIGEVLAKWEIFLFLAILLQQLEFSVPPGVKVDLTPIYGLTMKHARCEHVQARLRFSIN
# Outline: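 Read-out is luminescence from luciferin produced by CYP1A2 demethylation of Luciferin-ME (100uM, at Km). Detection reagent stopped the 60 min NADPH-dependent reaction; signals were normalized to 57 uM furafylline.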
# [3] = NFAT Signaling Pathway (AID 444); settings: Jurkat NFAT-bla M1, carbachol, beta-lactamase ratio, 5 h;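 further: carbachol stimulus at about its EC50 of 1 µM final; on the % scale 0 is the no-effect control and ±100 the full control effect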
# Outline: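 Jurkat cells with NFAT-driven β-lactamase reporter and co-expressed M1 receptor, stimulated with carbachol (final 1 uM, ~EC50), compound titration, 5 h at 37 °C. CCF4 loaded 1 h at RT; 460/530 nm ratio gave %activity and AC50.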
# [4] = Cell Viability - BJ (AID 421; calls by dose curve;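 further: potency means the concentration at half of the fitted maximal effect; cells exposed to compound for 40 hours at 37 °C before readout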); settings: BJ fibroblast viability, qHTS
# Outline: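 Cytotoxicity as drop in intracellular ATP (CellTiter-Glo, 20 min RT) after 40 hr compound exposure of BJ fibroblasts at 37 °C. Titrations scaled between DMSO and 100 uM tamoxifen, Hill-fitted for AC50.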
# [5] = Cell Viability - Jurkat (AID 426;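 active means dose-dependent loss of cell ATP signal giving a full or clear fitted curve, ranked by lower potency value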;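 further: potency means the concentration at half of the fitted maximal effect; cells exposed to compound for 40 hours at 37 °C before ATP read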); settings: qHTS
# Outline: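 Cytotoxicity was scored as loss of cellular ATP, measured by luciferase-based luminescence, in Jurkat clone E6-1 cells after 40 h compound treatment; tamoxifen and doxorubicin served as positive controls.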
# [6] = Cell Viability - Hek293 (AID 427;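 active means compounds whose dose-response curve shows a full or clear partial loss of cell viability, called from curve shape rather than a numeric limit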;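 further: potency means the concentration at half of the fitted maximal effect; cells exposed to compound for 40 hours at 37 °C before reading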); settings: qHTS
# Outline: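 Luminescent ATP content (CellTiter-Glo, 20 min at room temperature) was measured after a 40 hr, 37 °C compound exposure of HEK293 cells. AC50 values came from Hill-equation fits of qHTS concentration-response data normalized to DMSO and 100 uM tamoxifen.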
# [7] = Cell Viability - HepG2 (AID 433; calls by dose curve;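 further: potency means the concentration at half of the fitted maximal effect; cells exposed to compound for 40 hours; potency for ATP loss meaning cytotoxicity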); settings: qHTS
# Outline: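 In this qHTS format, a 40 h, 37 °C compound incubation of HepG2 cells in complete medium precedes a 20 min CellTiter-Glo step at room temperature. Tamoxifen and doxorubicin serve as positive controls; Hill-equation fits yield AC50.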
# [8] = Cell Viability - MRC5 (AID 434; calls by dose curve;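 further: potency means the concentration at half of the fitted maximal effect; cells exposed to compound for 40 hours at 37 °C; potency reflects cytotoxicity seen as loss of intracellular ATP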); settings: MRC5 lung fibroblast viability, qHTS
# Outline: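 ATP luminescence read-out (CellTiter-Glo, 20 min RT) after 40 hr, 37 °C compound exposure of 1500 MRC5 cells/well. Data normalized to DMSO (basal) and 100 uM tamoxifen (100% inhibition); AC50 from standard Hill equation.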
# [9] = Cell Viability - SK-N-SH (AID 435; calls by dose curve;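 further: potency means the concentration at half of the fitted maximal effect; compound exposure lasted 40 h at 37 °C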); settings: SK-N-SH neuroblastoma cell viability qHTS
# Outline: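 Human neuroblastoma line, 40 h exposure at 37 °C, ATP quantified via luciferase luminescence; DMSO and 100 uM tamoxifen define 0 and 100% inhibition for AC50 fitting.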
# [10] = at 38 µM (top of the series) unless noted
compound,measurement,setting,value
O=[N+]([O-])c1cccc2cn[nH]c12,"activity change, negative = inhibition",[1]; at 17.2 µM (top of the series),-15.6% (inactive)
same,"activity change, negative = inhibition",[1]; at 38 µM (top of the series),0.682% (inactive)
same,Potency,[2],12.6 µM (active) and 2.51 µM (active)
same,"activity change, negative = inhibition",[3]; at 17.2 µM (top of the series),-4.2% (inactive)
same,"activity change, negative = inhibition",[3]; at 38 µM (top of the series),-7.34% (inactive)
NCCCCN,"activity change, negative = inhibition",[1]; [10],15.3% (inactive)
same,Potency,[2],inactive
same,"activity change, negative = inhibition",[3]; [10],-2.09% (inactive)
Nc1nc2[nH]c(=O)cnc2c(=O)[nH]1,"activity change, negative = inhibition",[1]; [10],6.93% (inactive)
same,Potency,[2],inactive
same,"activity change, negative = inhibition",[3]; [10],-5.45% (inactive)
CC(=O)C(C)=O,"activity change, negative = inhibition",[1]; [10],-3.27% (inactive)
same,Potency,[2],inactive
same,Potency,[4],> 92 µM (inactive)
same,Potency,[5],> 92 µM (inactive)
same,Potency,[6],> 92 µM (inactive)
same,Potency,[7],> 92 µM (inactive)
same,Potency,[8],> 92 µM (inactive)
same,Potency,[9],> 92 µM (inactive)
same,"activity change, negative = inhibition",[3]; [10],3.23% (inactive)
N=C(N)c1ccc(OCCCCCOc2ccc(C(=N)N)cc2)cc1 (tested in a mixture with another compound),"activity change, negative = inhibition",[1]; [10],5.08% (inactive)
Nc1nc2ccc(Cl)cc2c2nc(-c3ccco3)nn12,"activity change, negative = inhibition",[1]; [10],-6.92% (inactive)
same,Potency,[2],631 nM (active) and 63.1 nM (active)
same,"activity change, negative = inhibition",[3]; [10],19.6% (inactive)
COc1ccc2c(c1)c(CC(=O)O)c(C)n2C(=O)c1ccccc1,"activity change, negative = inhibition",[1]; [10],1.55% (inactive)
same,Potency,[2],12.6 µM (active)
same,"activity change, negative = inhibition",[3]; [10],-0.217% (inactive)
COCc1nc2c([nH]1)c(=O)n(C)c(=O)n2CC(C)C,"activity change, negative = inhibition",[1]; [10],1.03% (inactive)
same,Potency,[2],12.6 µM (active)
same,"activity change, negative = inhibition",[3]; [10],9.41% (inactive)
N=C(N)c1ccccc1,"activity change, negative = inhibition",[1]; [10],10.4% (inactive)
same,Potency,[2],inactive
same,"activity change, negative = inhibition",[3]; [10],-2.62% (inactive)
CCN(c1nc(N)c(C(=O)N=C(N)N)nc1Cl)C(C)C,"activity change, negative = inhibition",[1]; [10],29.9% (inactive)
same,Potency,[2],2 µM (active)
same,"activity change, negative = inhibition",[3]; [10],-3.34% (inactive)
Cn1c(=O)[nH]c2ncn(C)c2c1=O,"activity change, negative = inhibition",[1]; [10],0.808% (inactive)
same,Potency,[2],inactive
same,"activity change, negative = inhibition",[3]; [10],-1.89% (inactive)
CC(C)(CO)Cc1cc(C(C)(C)C)c(O)c(C(C)(C)C)c1,"activity change, negative = inhibition",[1]; [10],4.82% (inactive)
same,Potency,[2],31.6 µM (active) and 25.1 µM (active)
same,"activity change, negative = inhibition",[3]; [10],-10.6% (inactive)
N=C(N)SCCN,"activity change, negative = inhibition",[1]; [10],3.17% (inactive)
same,Potency,[2],inactive and 31.6 µM (active)
same,"activity change, negative = inhibition",[3]; [10],-0.506% (inactive)
C=CCn1c(=O)c2c(nc(-c3ccc(S(=O)(=O)O)cc3)n2C)n(C)c1=O,"activity change, negative = inhibition",[1]; [10],7.93% (inactive)
same,Potency,[2],inactive
same,"activity change, negative = inhibition",[3]; [10],-1.07% (inactive)
NC(N)=[N+]1CCc2ccccc2C1,"activity change, negative = inhibition",[1]; [10],-5.39% (inactive)
same,Potency,[2],inactive
same,"activity change, negative = inhibition",[3]; [10],1.51% (inactive)
CC(N)=O,"activity change, negative = inhibition",[1]; [10],9.17% (inactive)
same,Potency,[2],inactive
same,"activity change, negative = inhibition",[3]; [10],-6.62% (inactive)
N=C(N)SCCc1cnc[nH]1,"activity change, negative = inhibition",[1]; [10],5.57% (inactive)
same,Potency,[2],inactive
same,"activity change, negative = inhibition",[3]; [10],-4.42% (inactive)
O=C(O)/C(=C/c1c(C(=O)O)[nH]c2cc(Cl)cc(Cl)c12)c1ccccc1,"activity change, negative = inhibition",[1]; [10],1.71% (inactive)
same,Potency,[2],12.6 µM (active)
same,"activity change, negative = inhibition",[3]; [10],-3.51% (inactive)
O=C(O)C1=CCNCC1,"activity change, negative = inhibition",[1]; [10],-4.73% (inactive)
same,Potency,[2],inactive
same,"activity change, negative = inhibition",[3]; [10],-0.658% (inactive)
N=C(N)c1ccc(N)cc1,"activity change, negative = inhibition",[1]; [10],6.35% (inactive)
same,Potency,[2],inactive
same,"activity change, negative = inhibition",[3]; [10],5.12% (inactive)
Cn1c(=O)c2[nH]c(-c3ccc(S(=O)(=O)O)cc3)nc2n(C)c1=O,"activity change, negative = inhibition",[1]; [10],8.6% (inactive)
same,Potency,[2],inactive
same,"activity change, negative = inhibition",[3]; [10],8.07% (inactive)
Cc1nc(N=Nc2ccc(S(=O)(=O)O)cc2S(=O)(=O)O)c(COP(=O)(O)O)c(C=O)c1O,"activity change, negative = inhibition",[1]; [10],-10.9% (inactive)
same,Potency,[2],inactive
same,"activity change, negative = inhibition",[3]; [10],2.46% (inactive)
CC(C)Cn1c(=O)n(C)c(=O)c2[nH]cnc21,"activity change, negative = inhibition",[1]; [10],0.858% (inactive)
same,Potency,[2],20 µM (active)
same,"activity change, negative = inhibition",[3]; [10],-7.31% (inactive)
O=c1cc(-c2ccccc2)[nH]c2nc(Cl)ccc12,"activity change, negative = inhibition",[1]; [10],-2.89% (inactive)
same,Potency,[2],0.398 µM (active)
same,"activity change, negative = inhibition",[3]; [10],-13% (inactive)
CN1CCN(c2nc3cc(C(F)(F)F)ccc3n3cccc23)CC1,"activity change, negative = inhibition",[1]; [10],-17.4% (inactive)
same,Potency,[2],200 nM (active) and 39.8 nM (active)
same,"activity change, negative = inhibition",[3]; [10],28.4% (inactive)
CNc1cc(NS(=O)(=O)c2ccc(N)cc2)nc(NC)n1,"activity change, negative = inhibition",[1]; [10],4.35% (inactive)
same,Potency,[2],inactive
same,"activity change, negative = inhibition",[3]; [10],3.2% (inactive)
CCCn1c(=O)c2c(ncn2C)n(CCC)c1=O,"activity change, negative = inhibition",[1]; [10],2.31% (inactive)
same,Potency,[2],7.94 µM (active)
same,"activity change, negative = inhibition",[3]; [10],0.366% (inactive)
O=C1Cc2c([nH]c3ccc(Br)cc23)-c2ccccc2N1,"activity change, negative = inhibition",[1]; [10],-104% (active)
same,Potency,[2],1.26 µM (active) and 158 nM (active)
same,"activity change, negative = inhibition",[3]; [10],-74.4% (active)
COc1cc(CC(=O)O)ccc1O,"activity change, negative = inhibition",[1]; [10],8.32% (inactive)
same,Potency,[2],inactive
same,"activity change, negative = inhibition",[3]; [10],6.22% (inactive)
Cc1nc(N=Nc2cc(S(=O)(=O)O)c3cc([N+](=O)[O-])cc(S(=O)(=O)O)c3c2)c(COP(=O)(O)O)c(C=O)c1O,"activity change, negative = inhibition",[1]; [10],-0.539% (inactive)
same,Potency,[2],39.8 µM (active)
same,"activity change, negative = inhibition",[3]; [10],2.42% (inactive)
COc1ccc(CCN(C)CCc2ccc(OC)c(OC)c2)cc1OC,"activity change, negative = inhibition",[1]; [10],10.7% (inactive)
same,Potency,[2],inactive
same,"activity change, negative = inhibition",[3]; [10],-20.2% (inactive)

# Source: PubChem BioAssay (NCATS)
